Assay outcomes: PubChem BioAssay, National Center for Advancing Translational Sciences (NCATS)
MCF10A rerep: inducers of DNA re-replication in MCF 10A breast cells; MCF 10A DNA re-replication, Hoechst nuclear intensity, 48 h; hit rate 2.9% among 350,000; Potency, µM (series often up to 46.1 µM), without a hit: at the highest dose activity, positive = re-replication, usual class: activators; further: % of control where 0% means no effect; nearly all actives have a fitted effect of over 50% in size
KB-V1 cytotox: kills drug-selected multidrug resistant KB-V1 cells; KB-V1 MDR cells viability, CellTiter-Glo, 72 h; Potency, µM (doses to about 46.1 µM), usual class: cytotoxic; hit rate 3.4% among 400,000; AID 1347076; further: on the % scale 0 is the no-effect control and ±100 the full control effect; nearly all actives have a fitted effect of over 60% in size
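qHTS viability screen in drug-selected KB-V1 MDR cells: 72 h compound treatment at 37 degrees C, ATP luminescence end point.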
SW480 rereplic: induces DNA re-replication in SW480 colon adenocarcinoma cells; SW480 DNA re-replication, Hoechst DNA content imaging, 48 h; Potency, µM (titrated, usually from 46.1 µM), inactives show at the highest dose re-replication activation, actives largely listed as activators; hit rate 1.8% among 340,000; further: % of control where 0% means no effect; nearly all actives have a fitted effect of over 55% in size
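Quantitative HTS format with DMSO vehicle controls; 48 hr drug incubation at 37 C, then 40 min Hoechst staining and scanning imager measurement at 405 nm excitation.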
TSG101-PTAP inh: blocks PTAP/TSG101 interaction to inhibit HIV-1 budding. Q99816. Fluorescence polarization, FITC-PTAP peptide / Tsg101 binding. Potency, µM (highest dose often 115 µM), for inactives: at the top dose activity change, negative = inhibition, most hits filed as inhibitors. 340,000 tested, under 10 active. AID 493005; active means well fitted inhibition curve with a large enough effect in the main read-out, with a control signal flat, not every such curve was filed as active; inconclusive means small, poorly fitted or top-dose-only effect, or effect the other way, or a change in a side signal; inactive means no such curve, though single readings can be large or run the other way; further: % of control where 0% means no effect
Target sequence (Q99816 whole entry, looked up): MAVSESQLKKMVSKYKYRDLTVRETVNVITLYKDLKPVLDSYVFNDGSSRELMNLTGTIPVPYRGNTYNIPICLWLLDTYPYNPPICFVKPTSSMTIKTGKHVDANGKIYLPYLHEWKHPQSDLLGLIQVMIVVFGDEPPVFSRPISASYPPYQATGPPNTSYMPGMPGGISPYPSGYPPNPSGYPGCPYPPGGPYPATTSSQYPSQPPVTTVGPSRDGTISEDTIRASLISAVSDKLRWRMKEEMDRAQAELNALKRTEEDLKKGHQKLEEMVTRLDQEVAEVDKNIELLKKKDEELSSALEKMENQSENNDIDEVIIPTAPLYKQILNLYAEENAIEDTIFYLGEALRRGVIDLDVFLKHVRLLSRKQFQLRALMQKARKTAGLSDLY
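Tsg101 binding domain (10 uM final) was mixed with compound and a FITC-labeled PTAP peptide (50 nM final) in HEPES pH 7.5 buffer with NaCl, Tween 20, EDTA and TCEP; fluorescence polarization was read after 20 min at r.t.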
KB-3-1 cytotox: KB-3-1 parental cell cytotoxicity. KB-3-1 viability, CellTiter-Glo ATP luminescence, 72 h. Potency, µM (series often up to 46.1 µM), hits mostly cytotoxic. hit rate 1.4% among 400,000. AID 1347075; further: on the % scale 0 is the no-effect control and ±100 the full control effect; nearly all actives have a fitted effect of over 60% in size
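KB-3-1 cells, DMEM (no phenol red) + 10% FBS; compound by pin transfer, 72 h, 37 °C. Readout: CellTiter-Glo luminescence after 10 min. Data normalized, curve-fitted.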
PINK1 modulator: changes PINK1 expression. Potency, µM (series often up to 76.6 µM), without a hit: top-dose activation (PINK1 increase), most hits filed as activators. PINK1 immunofluorescence, high-content cytometry, 24 h. AID 624263. hit rate 0.2% among 410,000; active means well fitted activation curve with a large enough effect; inconclusive means small, poorly fitted or top-dose-only effect; cell line not stated here; further: % of control where 0% means no effect; nearly all actives have a fitted effect of over 65% in size
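Measures PINK1 amount and localization on or inside mitochondria by immunofluorescence. Stable cells get compounds at 5 concentrations for 24 hours before fixation and staining; CCCP controls included.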
An asterisk follows results filed as active; i = inactive; ? = inconclusive; · = no result shown; [ ] = remark or other dose. An excerpt weighted towards active compounds, which were near 6.8% of everything screened. Unless noted, the call rests on the fitted dose curve; in most records, active means well fitted curve in the direction sought with a large enough effect; inconclusive means small, poorly fitted or top-dose-only effect, or another doubt; inactive means no such curve, though single readings can be large; an effect the other way counts as inactive or inconclusive. Potency means the concentration at half of the fitted maximal effect.

SMILES | MCF10A rerep | KB-V1 cytotox | SW480 rereplic | TSG101-PTAP inh | KB-3-1 cytotox | PINK1 modulator
CCOC(=O)CSc1nnc([C@H](Cc2ccccc2)NC(=O)OC(C)(C)C)o1 | -3.9% | i | 1.3% | 0.3% | i | 3.7%[38.3 µM]
CCCOc1ccc(C(=O)CCC(=O)NNC(=O)c2ccncc2)cc1 | -1.8% | 5.8µM* | 1.6% | -1.0% | ? | -0.8%
CCCCOCCCNC(=O)C1CCCCC1 | 11.6µM* | i | ? | -4.9% | i | 4.1%[38.3 µM]
CCOC(=O)n1c(=O)n(Cc2ccc(OC)cc2)c2ccccc21 | 0.0% | ? | ? | -6.8% | 16.4µM* | 10.0%
CCOc1ccc(NC(=O)CC2C(=O)N(c3cccc(C)c3)C(=O)N2Cc2cccnc2)cc1 (stereo not drawn) | · | · | · | · | · | -0.1%
COc1cc(OC)c(NC(=O)N2CCSc3ccccc32)cc1Cl | · | i | · | · | i | -1.2%
COCCCn1c(C2CCCCC2)nc2oc3cc(OC)ccc3c(=O)c2c1=O | 11.5% | 23.1µM* | 5.7% | -2.2% | ? | 2.4%[38.3 µM]
COc1ccc(-c2cccc3c2OC(CNC(=O)c2ccc4c(c2)OCO4)C3)nn1 (stereo not drawn) | · | · | · | · | · | 1.7%
CCOc1ccc(S(=O)(=O)Nc2ccc3oc(C)c(C(=O)OC(C)C)c3c2)cc1 | · | 13µM* | · | · | ? | ?
CC(=O)Nc1ccc(S(=O)(=O)Nc2nc3ccccc3nc2N2CCc3ccccc3C2)cc1 | 26.6% | 9.2µM* | ? | -10.9% | i | 2.3%
Cc1ccc(CN2CCCCC2C(=O)Nc2ccc(Oc3cccnc3)cc2)o1 (stereo not drawn) | 14.6µM* | 8.2µM* | 16.4µM* | -0.6% | 5.17µM* | ?
COc1ccc(-c2noc(CCC(=O)Nc3ccc(C(F)(F)F)cc3)n2)cc1 | · | ? | · | · | i | 0.3%
O=C(NNC(=S)NC1CCCCC1)c1ccccc1Br | 0.3% | i | 0.3% | -5.3% | i | 1.5%
CC1(C)Cc2c(c(N3CCCCC3)[nH]c(=S)c2C#N)CS1 | ? | 11.6µM* | -4.8% | -3.3% | i | 6.3%
CC1=NN(C(=O)c2nn(C)cc2Br)C(O)(C(F)(F)F)C1 (stereo not drawn) | ? | i | 13µM* | -0.3% | i | 7.2%
CC(=O)Nc1ccc(/C=C/C(=O)c2ccc(-n3nncc3-c3ccccc3)cc2)cc1 | · | i | · | · | i | 5.2%
COc1ccc(C(C)=O)cc1CC1(C)C(=O)Nc2ccc(-c3ccccc3OC)cc21 (stereo not drawn) | · | i | · | · | i | -0.3%
COc1ccc(NC(=O)c2ccc(OC(=S)N(C)c3ccc(OC)cc3)cc2)cc1 | -9.9% | i | -9.4% | -4.1% | i | 11.3%
COc1ccc(NC(=O)c2ccc(COc3ccccc3Br)o2)cc1OC | 11.6µM* | i | 4.6% | -8.5% | ? | -1.2%
CCOc1cccc(OCCCn2c(-c3ccc(Br)cc3)nc3ccccc3c2=O)c1 | · | ? | · | · | i | 1.2%
CCOC(=O)c1ccc(S(=O)(=O)N2CC(=O)Nc3ccccc32)cc1 | ? | i | 14.6µM* | -11.7% | i | 2.0%
CCOC(=O)c1cnc2ccc(C)cc2c1Nc1ccc(N2CCOCC2)cc1 | 20.6µM* | i | 15.6% | -3.9% | ? | -1.3%
N#CCCn1c(=O)c(CCc2ccccc2)nc2cnc(Oc3cccc(Cl)c3)nc21 | · | · | · | · | · | 0.4%
CC(C)N1C[C@@H](Sc2ccccn2)C[C@H]1C(=O)Nc1ccc2c(c1)Nc1ccccc1CC2 | · | · | · | · | · | 0.5%
CC(=O)c1cc(-c2ccc(F)cc2)n(CCC(=O)Nc2nc3c(C)cccc3s2)c1C | · | i | · | · | i | 7.9%
